The values that follow come from PubChem BioAssay AID1851 (National Center for Advancing Translational Sciences (NCATS), 2009).

Structures are written as SMILES. Hit rate of the full screen: of about 16,000 compounds, about 4,000 (25%) were called active. Another 26% or so got no clear call; they are omitted. Calls follow the shape of the dose curve; as a rule, active = well fitted curve in the direction sought with a large enough effect; inconclusive = small, poorly fitted or top-dose-only effect, or effect the other way; inactive = no such curve, though single readings can be large or run the other way. A selection follows.

One may read the AC50 as the concentration at which the activity in the assay is half-maximal.
% is scaled to controls: 0 for no effect and ±100 for the full control effect.

Cytochrome P450 2C9 (Homo sapiens), sequence (P11712 whole entry, looked up): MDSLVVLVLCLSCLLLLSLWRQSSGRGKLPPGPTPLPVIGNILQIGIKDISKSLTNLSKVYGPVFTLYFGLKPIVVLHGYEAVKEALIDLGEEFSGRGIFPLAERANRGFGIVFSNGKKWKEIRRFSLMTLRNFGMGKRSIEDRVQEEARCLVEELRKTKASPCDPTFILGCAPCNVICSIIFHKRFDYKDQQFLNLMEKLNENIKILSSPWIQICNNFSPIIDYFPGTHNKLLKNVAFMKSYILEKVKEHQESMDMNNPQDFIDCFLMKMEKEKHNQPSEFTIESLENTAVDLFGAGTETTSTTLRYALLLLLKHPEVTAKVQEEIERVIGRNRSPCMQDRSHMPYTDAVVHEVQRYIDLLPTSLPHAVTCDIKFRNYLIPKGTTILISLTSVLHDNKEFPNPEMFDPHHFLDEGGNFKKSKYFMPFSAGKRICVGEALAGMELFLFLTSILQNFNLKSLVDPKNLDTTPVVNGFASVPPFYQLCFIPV

This test concerns the target Cytochrome P450 2C9 (Homo sapiens) (UniProt P11712). The test can be described thus: Cytochrome panel assay with activity outcomes. The note with it: recombinant CYP, pro-luciferin dealkylation, luminescence, p450-cyp2c9; series mostly up to 57.1 µM.
On to `CC(=O)NCCNc1nc(-c2cccc(NS(C)(=O)=O)c2)nc2ccccc12`, for which the activity, negative = inhibition was -9.35% [at 2.29 µM] (inactive).
For `N[C@@H](Cc1[nH]nc2ccccc12)C(=O)O`, the activity, negative = inhibition was 7.77% [at 11.4 µM] (inactive).
For `Cc1cc(=O)[nH]c(SCC(=O)Nc2nc3c(s2)CCCC3)n1`, the AC50 is 15.8 µM (active).
Same read-out and setting: with `Cc1cc(C(C)(C)C)c(O)c(C)c1CC1=NCCN1` the entry was “inactive”; with `Cc1cccc(NC(=O)C2(c3ccc([N+](=O)[O-])cc3)CCCC2)c1`, 20 µM (active); with `O=c1cnc2cnc(N3CCNCC3)nc2n1Cc1cccs1`, “inactive”.
Take `CCc1ccc(N(C(=O)c2ccoc2C)C(C(=O)NC2CCCC2)c2ccc(OC)cc2)cc1` (configuration not stated): the AC50 is 28.2 µM (active).
`CCOC(=O)N/N=C/c1ccccc1F`: the AC50 result was “inactive”.
In the case of `CC(C)(C)NC[C@H](O)COc1cccc2[nH]c(=O)[nH]c12`, the AC50 result is “inactive”.
As for `COc1ccc(N(C(=O)COc2ccccc2OC)S(=O)(=O)c2ccc(C)cc2)cc1`, the AC50 was 1 µM (active).
Turning to `Cc1ccccc1CNc1ncnc2c1ncn2[C@@H]1O[C@@H](CO)[C@H](O)[C@@H]1O`, the AC50 entry was “inactive”.
For the compound `FC(F)Sc1ccc(N=C2NN=C(c3ccc4c(c3)OCCO4)CS2)cc1`, the concentration at half-maximal activity (AC50) was 22.4 µM (active).
Turning to `CCOc1ccc(N2C(=O)/C(=C/c3cccs3)N(CC(=O)OC)C2=S)cc1`, the AC50 entry was “inactive”.
Turning to `CC(C)CN1CCC2(CC1)CCN(S(=O)(=O)c1ccccc1)CC2`, the AC50 result is “inactive”.
On to `CC(=O)c1cc2ccccc2oc1=O`, for which the AC50 result was “inactive”.
The same measure, in the same setting: the entry for `CC(=O)NCCc1ccc(O)c(O)c1` is “inactive”; for `CCOc1cc(C2NN=C(c3ccccc3)S2)ccc1OCc1ccccc1Cl` (configuration not stated) it is 8.91 µM (active); for `Cc1cc(C)nc(NS(=O)(=O)c2ccc(N)cc2)n1` it is “inactive”.
As to `CO[C@H]1COC(=O)[C@H](C)NC(=O)C/C=C\[C@@H](C)[C@@H](NS(=O)(=O)c2ccc(C)cc2)COC(=O)[C@H](OCc2ccccc2)/C=C\[C@@H]1C`, the activity, negative = inhibition is -22.3% [at 11.4 µM] (inactive).
In the case of `CC(C)Oc1ccc(CNC(=O)CC(c2ccccc2)c2cc(Cl)ccc2O)cc1` (configuration not stated), the AC50 is 2.24 µM (active).
Regarding `N[C@@H](C(=O)O)c1cc(O)ccc1Cl`, the AC50 entry is “inactive”.
Turning to `CC1CC2(CCCCC2)N2C(=O)C(=O)c3cccc1c32` (configuration not stated), the AC50 is 5.01 µM (active).
Take `C=CC[C@@H]1C=C[C@@H](O/N=C\c2ccc(C(=O)N3[C@H](c4ccc(C)cc4)[C@@H](C)CC[C@H]3C(=O)OC)cc2)[C@@H](CO)O1`: the AC50 is 3.98 µM (active).
On to `O=C(OCC(=O)c1cccs1)c1cccc(C(=O)OCC(=O)c2cccs2)n1`, for which the AC50 was 8.91 µM (active).
For `CN(C)c1ncc2nc(CCc3ccccc3)c(=O)n(C3CC3)c2n1`, the half-maximal activity concentration (AC50) is 12.6 µM (active).
Consider `COc1ccc(S(=O)(=O)N(CCc2ccccc2)CC(=O)N2CCOCC2)cc1`, for which the AC50 result is “inactive”.
On the same count and under the same terms, the entry for `COc1cccc(C2=NOC(C(=O)NCCN3CCOCC3)C2)c1` (configuration not stated) is “inactive”; for `Cc1cn2c(-c3ccncc3)nnc2s1` it is “inactive”.
In the case of `COc1cccc(/C=c2/s/c(=C(\C#N)C(=O)N3CCOCC3)n(-c3ccccc3)c2=O)c1`, the AC50 result was “inactive”.
Turning to `CCOC(=O)N1CCC(NC(=O)CCC(=O)N2CCOc3ccccc32)CC1`, the AC50 entry was “inactive”.
As to `COc1cccc(Nc2ncc3nc(-c4cc(F)cc(F)c4)c(=O)n(CCC#N)c3n2)c1`, the AC50 entry was “inactive”.
For the compound `CC(=O)N[C@@H](c1ccccc1)[C@]1(C)C[C@H]1[C@@H](C)C(=O)Nc1ccc2ccccc2c1`, the AC50 was 6.31 µM (active).
Consider `COCCNc1nc(SCc2ccccc2)nc2sc3c(c12)CCC3`, for which the AC50 was 3.16 µM (active).
On to `C[C@@]12CCC(=O)C=C1CC[C@@H]1[C@@H]2[C@H](O)C[C@]2(C)[C@@H]1CC[C@]2(O)C(=O)COC(=O)CCC(=O)O`, for which the AC50 entry is “inactive”.
As for `O=C1[C@@H]2[C@H]3[C@H](O)[C@H](O)C/C(=N/OCc4ccccc4)[C@H]3CC[C@H]2C(=O)N1c1ccc(F)cc1F`, the activity, negative = inhibition is 12.6% [at 11.4 µM] (inactive).
As to `C1CCc2c(nc3nnnn3c2NC2CCCC2)C1`, the AC50 result was “inactive”.
Consider `CCOC(=O)c1c(-c2ccc(OC)cc2)csc1NC(=O)CCN1C(=O)c2ccccc2C1=O`, for which the AC50 is 1.41 µM (active).
As for `c1ncc(-c2ccoc2)c(NC2CC2)n1`, the activity, negative = inhibition was 5.65% [at 2.29 µM] (inactive).
Turning to `O=C(Nc1cccc(Cl)c1)N1CCN2C(=O)c3ccccc3C12c1ccccc1` (configuration not stated), the AC50 is 2.51 µM (active).
As for `COc1ccccc1-c1nccc(NC2CCNCC2)n1`, the activity, negative = inhibition was 3.9% [at 2.29 µM] (inactive).
`CN(C)c1ncc2nc(-c3cccs3)c(=O)n(CCc3ccccc3)c2n1`: the AC50 result was “inactive”.
Same read-out and setting: with `O=[N+]([O-])c1ccc(N2CCCC2)cc1NCc1ccccc1` the figure was 1.58 µM (active).
As to `c1ccc2c(CSCCc3ccncc3)cccc2c1`, the AC50 is 0.0631 µM (active).
The same measure, in the same setting: with `Cc1c(NC(=O)C(C)N2C(=O)c3ccccc3C2=O)c(=O)n(-c2ccccc2)n1C` (configuration not stated) the entry was “inactive”; with `CN(C)CC[C@H](c1ccc(Br)cc1)c1ccccn1`, “inactive”.
For the compound `CN(Cc1ccco1)c1ncnc2ccc(-c3ccoc3)cc12`, the activity, negative = inhibition was -10.5% [at 2.29 µM] (inactive).
With `COc1ccc2cc3cc(C(=O)NCc4ccc5c(c4)OCO5)oc3nc2c1`, the AC50 is 4.47 µM (active).
Consider `CN1C(=O)/C(=C\c2ccccc2)Sc2ccc(C(=O)N3CCN(c4ccccn4)CC3)cc21`, for which the AC50 is 11.2 µM (active).
As for `Cc1ccc(NC(=O)C2(NC(=O)c3cccc(N4C(=O)CSC4c4ccccc4)c3)CCCCC2)cc1` (configuration not stated), the half-maximal activity concentration (AC50) is 1.41 µM (active).
On the same count and under the same terms, with `c1cnc(N2CCN(Cc3ccc4c(c3)OCO4)CC2)nc1` the entry was “inactive”; with `O=[N+]([O-])c1ccc(N2CCCCC2)c(Cl)c1N1CCCCC1`, 2.24 µM (active); with `COC(=O)[C@@H]1CC[C@H](C)[C@@H](c2ccc(C)cc2)N1C(=O)c1ccc(/C=N\OC[C@@H](O)COCc2ccco2)cc1`, 3.98 µM (active).
Turning to `COC(=O)[C@@]1(Cc2ccc(F)cc2)[C@H]2c3cc(C(=O)N4CCCC4)n(CCc4c[nH]c5ccc(OC)cc45)c3C[C@H]2CN1C(=O)c1ccccc1`, the AC50 is 7.94 µM (active).
On the same count and under the same terms, with `Cc1cccc(-n2nc([N+](=O)[O-])c(=NCc3cccnc3)n2O)c1` the figure was 10 µM (active); with `CCCCN(CC)C(=O)Cc1ccccc1OC`, “inactive”; with `Cc1ccc(Oc2nc(-c3ccccc3)ncc2S(C)(=O)=O)cc1`, 2.51 µM (active).
Take `CCCc1c(-c2ccc(O)cc2)nn(-c2ccc(O)cc2)c1-c1ccc(O)cc1`: the AC50 entry is “inactive”.
For the compound `CCN1CCN(c2nc3c(c(=O)[nH]c(=O)n3C)n2CCCSc2ncccn2)CC1`, the AC50 entry is “inactive”.
Still for that read-out and setting: the entry for `COc1cccc(-c2cc(C(F)(F)F)n3ncc(S(=O)(=O)c4ccccc4)c3n2)c1` is “inactive”.
Regarding `CCO[P@]1(=O)OC[C@@H]2O[C@H](n3cnc4c(N)ncnc43)[C@H](O)[C@@H]2O1`, the activity, negative = inhibition was -1.07% [at 11.4 µM] (inactive).
Consider `C[C@@H]1O[C@H](O[C@@H]2[C@@H](Oc3cc(O)c4c(c3)O[C@H](c3ccc(O)cc3)CC4=O)O[C@@H](CO)[C@@H](O)[C@H]2O)[C@@H](O)[C@H](O)[C@@H]1O`, for which the AC50 entry was “inactive”.
On to `COCCCCC(=NOCCN)c1ccc(C(F)(F)F)cc1`, for which the half-maximal activity concentration (AC50) was 3.98 µM (active).
For the compound `COc1ccccc1CNc1ncncc1-c1ccccc1C(F)(F)F`, the activity, negative = inhibition is -18.6% [at 2.29 µM] (inactive).
Regarding `O=C(O)c1ccccc1C(=O)NCc1ccc(F)cc1`, the AC50 entry is “inactive”.
For the compound `COc1ccc(-c2ccc(C(=S)N3CCN(C(C)=O)CC3)o2)cc1`, the AC50 is 3.98 µM (active).
`CCOCCCN1CC(C(=O)NCCc2ccc(C)cc2)CC1=O` (configuration not stated): the AC50 was 8.91 µM (active).
In the case of `O=C1[C@@H]2[C@H]3[C@H](O)[C@H](O)C/C(=N/OC[C@@H](O)COCc4ccco4)[C@H]3CC[C@H]2C(=O)N1c1ccc(F)cc1F`, the activity, negative = inhibition was -12.6% [at 11.4 µM] (inactive).
Same read-out and setting: the figure for `COc1ccc(-c2cc([C@H](O)[C@@H]3CCCCN3)c3ccccc3n2)cc1` is 3.54% [at 11.4 µM] (inactive).
For the compound `Cc1noc(C)c1-c1cncnc1NCCN1CCOCC1`, the activity, negative = inhibition is -15.1% [at 2.29 µM] (inactive).
Regarding `CCOC(=O)c1cnn(-c2nc(-c3ccc(F)cc3)cs2)c1C(F)(F)F`, the AC50 is 12.6 µM (active).
As for `OC[C@@H]1NC[C@@H](O)[C@H]1O`, the AC50 result is “inactive”.
Take `O=C(N/N=C/c1c[nH]c2ccccc12)c1ccn(Cc2ccc(Cl)cc2Cl)n1`: the AC50 is 1.26 µM (active).
As to `Cc1ccc(-c2noc(CN3CCN(C(c4ccccc4)c4ccccc4)CC3)n2)cc1`, the AC50 was 5.01 µM (active).
As to `Cc1ccc(NC(=O)CN2C(=O)S/C(=C\c3cccn3C)C2=O)cc1`, the AC50 entry was “inactive”.
`Cc1ccc(S(=O)(=O)Nc2cc(=O)[nH]c3c2CCC3)cc1`: the activity, negative = inhibition is 8.32% [at 11.4 µM] (inactive).
`CN(C)CC/C=C1\c2ccccc2COc2ccccc21`: the AC50 result is “inactive”.
For `COc1cccc(Cn2c(=O)cnc3cnc(OC)nc32)c1`, the AC50 result was “inactive”.
Consider `Cc1ccc(S(=O)(=O)/C(C#N)=C/c2c(N3CC(C)OC(C)C3)nc3ccccn3c2=O)cc1` (configuration not stated), for which the AC50 is 11.2 µM (active).
For `O=C(c1cccc(F)c1)N1CCC2(CCCN(c3cccc(-c4ccccc4)c3)C2)CC1`, the AC50 was 12.6 µM (active).
Regarding `Cc1cnc(CNc2ncncc2-c2ccccc2C(F)(F)F)cn1`, the activity, negative = inhibition was 1.53% [at 2.29 µM] (inactive).
Consider `CCC#CCOCC(=O)Nc1ccccc1`, for which the AC50 entry was “inactive”.
For the compound `CC(C)=C[C@H]1[C@@H](COC(=O)c2ccccc2Cl)C1(C)C`, the activity, negative = inhibition was -5.63% [at 11.4 µM] (inactive).
Consider `COc1cc(CC(=O)O)c(C(C)=O)cc1OC`, for which the AC50 entry is “inactive”.
In the case of `CC(C)C(=O)N[C@@H]1CCCN1C(=O)/C=C\c1ccccc1`, the activity, negative = inhibition was -11.6% [at 11.4 µM] (inactive).
With `OC1CC2CC[C@H](C1)N2CCCN1c2ccccc2Sc2ccc(Cl)cc21` (some centres not stated), the activity, negative = inhibition is 8.65% [at 11.4 µM] (inactive).
For the compound `CN(C)c1ncc2nc(-c3cccs3)c(=O)n(Cc3cccs3)c2n1`, the AC50 entry was “inactive”.
The same measure, in the same setting: with `C[C@@H](C(=O)O)c1ccc(-c2ccccc2)c(F)c1` the figure was 10 µM (active).
On the same count and under the same terms, the entry for `CN1CCN(C2=Nc3ccccc3Oc3ccc(Cl)cc32)CC1` is “inactive”; for `O=c1c(-c2ccc(F)cc2)nc2cnc(N3CCNCC3)nc2n1Cc1cccs1` it is 15.8 µM (active); for `CCOc1ccc(NC(=O)N2CCC(c3ccc(C)cc3)C2)cc1` (configuration not stated) it is “inactive”.
For the compound `O=C(N/N=C/c1ccc(Cl)cc1Cl)c1cccc(F)c1`, the AC50 was 15.8 µM (active).
In the case of `CC1(C)C2([N+](=O)[O-])CN3CC1([N+](=O)[O-])CN(C2)C31CCCC1`, the AC50 result was “inactive”.
For `O=C(Nc1cccc(NC(=O)c2ccc(-c3cccc(Br)c3)o2)c1)c1ccco1`, the AC50 is 5.01 µM (active).
Turning to `CC(C)(CNC(=O)c1ccc([N+](=O)[O-])c(Cl)c1)CNC(=O)c1ccc([N+](=O)[O-])c(Cl)c1`, the concentration at half-maximal activity (AC50) is 0.891 µM (active).
For the compound `COc1cccc(Cn2c(=O)c(-c3cccs3)nc3cnc(OC)nc32)c1`, the AC50 is 3.16 µM (active).
With `COC(=O)N1CCC2(CCCN(C(=O)Nc3ccc(OC)cc3)C2)CC1`, the AC50 result is “inactive”.
For the compound `COC(=O)[C@@]1(Cc2ccc(F)cc2)[C@H]2c3cc(C(=O)N(C)C)n(Cc4ccc(Cl)c(C(F)(F)F)c4)c3C[C@H]2CN1C(=O)c1ccccc1`, the concentration at half-maximal activity (AC50) was 3.98 µM (active).
